Consider 47 compounds from PubChem BioAssay AID2205 (University of Pittsburgh Molecular Library Screening Center, 2009).

SMILES strings stand for the structures. About 1,600 (0.8%) of roughly 200,000 compounds were called active.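 Rule for the calls: active = plate Z-score above 3 for both tubulin-high and condensed-nucleus cell shares, with cell loss under 80%, at 10 µM; inactive = the rest, inconclusive results apart.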 The entries come from a sample that favours actives as a whole.

A short description of the experiment: microtubule stabilizers in HeLa cells, primary screen, imaging, high-content imaging (AID 2205).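 For % tubulin-high responders: anti alpha tubulin signal scored within the nucleus-defined area of each cell.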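 For toxicity: 0% = mean cell density of plate MIN control wells and 100% = no cells.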 The conditions noted are these: HeLa tubulin immunostaining HCS, 24 h, at 10 µM; % Hoechst-high responders: measured here: nuclear condensation Hoechst responders, stronger effect = higher value, share of cells brighter than vehicle mean+2SD; % tubulin-high responders: stronger effect = higher value, share of cells brighter than vehicle mean+2SD; toxicity: measured here: cytotoxicity by cell density.
As for `Cc1ccc(-c2csc(SCC(=O)Nc3cc(C)on3)n2)cc1`, the % Hoechst-high responders worked out at 0.903%, the % tubulin-high responders was 2.28% (inactive) and the toxicity came to 2.29%.
In the case of `CCN(CC)C(=O)C(=O)c1cn(CC(=O)NCc2ccc3c(c2)OCO3)c2ccccc12`, the % Hoechst-high responders was determined as 2.88%, the % tubulin-high responders is 3.53% (inactive) and the toxicity was determined as 7.75%.
In the same order, the values of `C=C(C)COc1ccc(-c2n[nH]c(C)c2-c2ccccc2)c(O)c1` are 2.28%, 3.77% (inactive) and 27.6%.
For `CCc1cc2cc(OC)ccc2nc1SCC(=O)Nc1cc(OC)c(OC)cc1C(=O)O` the same measures were 1.91%, 2.13% (inactive) and 7.82%.
For `COc1ccc(/C=C/C(=O)Nc2ccc3c(c2)OCCO3)cc1OC` the same measures were 1.93%, 1.43% (inactive) and 9.72%.
In the case of `COC(=O)c1ccc(CN2CCN(CCCc3ccccc3)C(CCO)C2)cc1` (stereo unspecified), the % Hoechst-high responders came to 1.96%, the % tubulin-high responders was 3.41% (inactive) and the toxicity was determined as 10.2%.
On to `Cc1ccc(-n2c(C)cc(C(=O)CSc3nnc4ccccn34)c2C)cc1`, for which the % Hoechst-high responders turned out to be 2.88%, the % tubulin-high responders is 3.52% (inactive) and the toxicity is 5.15%.
Take `CCC1(CC)Cc2ccccc2-c2nc3ccccc3c(=O)n21`: the % Hoechst-high responders turned out to be 1.65%, the % tubulin-high responders is 4.36% (inactive) and the toxicity amounted to 6.77%.
For `c1ccc(CN=C2Nc3ccccc3CS2)nc1` the same measures were 1.84%, 4.7% (inactive) and 4.5%.
In the case of `O=C1CC(=O)Nc2cc(S(=O)(=O)N3CCN(c4cccc(C(F)(F)F)c4)CC3)ccc2N1`, the % Hoechst-high responders is 10.2%, the % tubulin-high responders was 22.1% (active) and the toxicity worked out at 36.8%.
In the same order, the values of `COc1ccc(/C=C/CN2CCN(Cc3ccc(C)cc3)C(CCO)C2)cc1` (stereo unspecified) are 2.01%, 6.04% (inactive) and 4.33%.
As to `Cc1ccc2nc(-c3ccccn3)cc(C(=O)Nc3ccc4c(c3)OCO4)c2c1`, the % Hoechst-high responders amounted to 2.11%, the % tubulin-high responders is 3.85% (inactive) and the toxicity turned out to be 5.75%.
For `O=S(=O)(c1cccc(C(F)(F)F)c1)N1CCN(c2cnccn2)CC1` the same measures were 2.29%, 4.64% (inactive) and 6.14%.
For `CCCc1nc2c(c(=O)c3ccccc3n2C)c(=O)n1C1CCCCCC1` the same measures were 3.07%, 3.44% (inactive) and 9.47%.
Take `CCC(=O)/C=C1\Sc2ccccc2N1CC`: the % Hoechst-high responders stood at 0.853%, the % tubulin-high responders was 4.83% (inactive) and the toxicity is 6.64%.
With `COc1ccc(C(=O)CSc2nnc(COc3ccccc3)n2Cc2ccco2)cc1`, the % Hoechst-high responders turned out to be 8.33%, the % tubulin-high responders was 11.9% (inactive) and the toxicity was found to be 4.55%.
In the same order, the values of `CC(C)(O)C#Cc1ncc(C(F)(F)F)cc1Cl` are 2.46%, 3.98% (inactive) and 7.29%.
For `CCc1ccc(-n2c(=S)sc3c(=O)n(-c4ccccc4OC)c(=S)[nH]c32)cc1` the same measures were 2.26%, 4.15% (inactive) and 6.79%.
For `NC1=NC(=O)S/C1=C\c1ccc(O)cc1` the same measures were 3.29%, 1.93% (inactive) and 4.56%.
Regarding `O=C1CC(N2CCN(c3ccc(F)cc3)CC2)C(=O)N1c1ccccc1` (stereo unspecified), the % Hoechst-high responders was found to be 1.93%, the % tubulin-high responders is 2.61% (inactive) and the toxicity came out at 4.03%.
For `CC1=C(C(=O)OCc2ccccc2)C(c2ccco2)n2ncnc2N1` (stereo unspecified) the same measures were 2.47%, 2.96% (inactive) and 10.1%.
For `Cc1c(/C=N/N2C(=O)C3C4C=CC(C4)C3C2=O)c2ccccc2n1C` (stereo unspecified), the % Hoechst-high responders turned out to be 1.92%, the % tubulin-high responders is 5.53% (inactive) and the toxicity was found to be 6.18%.
For `CCOc1cccc(-c2nnc3sc(COc4ccc(OC)cc4)nn23)c1` the same measures were 1.53%, 1.43% (inactive) and 2.39%.
In the same order, the values of `CCCC(=O)Nc1nc2ccc(NC(=O)c3c(F)c(F)c(OC)c(F)c3F)cc2s1` are 44.1%, 12.2% (active) and 35.6%.
For `Cc1ccc(-n2c(SCC(=O)N3c4ccccc4Sc4ccccc43)nnc2-c2ccncc2)cc1`, the % Hoechst-high responders turned out to be 1.48%, the % tubulin-high responders is 4.83% (inactive) and the toxicity was 6.63%.
In the same order, the values of `CCOc1cccc(/C=N/N2C(=O)CSC2=S)c1O` are 1.52%, 5.1% (inactive) and 14.4%.
For `c1ccc(C2CNCc3c2ccc2ccccc32)cc1` (stereo unspecified) the same measures were 32.1%, 14% (active) and 25.9%.
For `COC(=O)Cc1ccc(NC(=S)NCc2ccccc2)cc1` the same measures were 2.07%, 4.23% (inactive) and 9.97%.
With `Cc1c(/C=N\NC(=O)c2cc3ccccc3o2)c2ccccc2n1C`, the % Hoechst-high responders amounted to 21.2%, the % tubulin-high responders is 38.7% (active) and the toxicity worked out at 75.1%.
In the same order, the values of `CCOc1cccc(/C=C/c2ccc3ccccc3n2)c1OC(C)=O` are 3.95%, 5.51% (inactive) and 3.2%.
For `COc1cccc2cc(S(=O)(=O)c3ccc(C)cc3)/c(=N/NS(=O)(=O)c3ccc(C)cc3)oc12` the same measures were 2.11%, 3.76% (inactive) and 4.71%.
In the same order, the values of `CCOc1ccc(NC(=O)CCC(=O)N/N=C/c2ccc([N+](=O)[O-])s2)cc1` are 1.9%, 4.38% (inactive) and 12.5%.
Consider `COc1ccc(OC)c(Nc2nc(-c3ccc(O)c(O)c3)cs2)c1`, for which the % Hoechst-high responders came to 33.9%, the % tubulin-high responders is 34% (active) and the toxicity stood at 37%.
With `COc1ccc(N2CCN(C(=O)CCSCc3ccccc3F)CC2)cc1`, the % Hoechst-high responders is 1.53%, the % tubulin-high responders was 3.62% (inactive) and the toxicity came out at 4.73%.
For `Cn1cccc1/C=N/NC(=O)c1ccc(OC(F)(F)C(F)F)cc1`, the % Hoechst-high responders was determined as 2.53%, the % tubulin-high responders is 6.72% (inactive) and the toxicity came out at 7.37%.
With `CC(C)(C)c1nc2ccccc2c(=O)n1N1C(=O)c2ccccc2C1=O`, the % Hoechst-high responders turned out to be 13.9%, the % tubulin-high responders was 28.9% (active) and the toxicity came out at 37.9%.
For `O=C(COC(=O)Cn1cnc2ccccc2c1=O)NCc1ccccc1Cl` the same measures were 1.88%, 6.58% (inactive) and 5.1%.
With `CC(C)n1c(=O)[nH]c2cc(C(=O)Nc3ccccc3)ccc21`, the % Hoechst-high responders was found to be 0.954%, the % tubulin-high responders was 1.61% (inactive) and the toxicity worked out at 1.51%.
In the same order, the values of `O=C(N/N=C/c1c(Cl)[nH]c2ccccc12)c1sc2ccccc2c1Cl` are 42.8%, 18.9% (active) and 32.3%.
Consider `COc1ccccc1-n1c(CNC(=O)c2ccccc2)nnc1SCC(=O)Nc1nnc(C)s1`, for which the % Hoechst-high responders came out at 1.91%, the % tubulin-high responders was 2.83% (inactive) and the toxicity turned out to be 6.55%.
Regarding `COc1ccc(NC(=O)CSc2nnc(-c3ccccc3F)n2C2CC2)cc1S(N)(=O)=O`, the % Hoechst-high responders turned out to be 2.54%, the % tubulin-high responders is 1.8% (inactive) and the toxicity was 10.7%.
In the same order, the values of `COc1ccc(C(=O)N2CCc3cc(OC)c(OC)cc3C2c2cccc([N+](=O)[O-])c2)cc1` (stereo unspecified) are 33.6%, 45.1% (active) and 30.8%.
In the same order, the values of `COc1cc2c(cc1OC)C(c1ccc(C)o1)CC(=O)N2` (stereo unspecified) are 2.57%, 2.94% (inactive) and 5.58%.
For `COc1ccc(C(=O)n2nc(-c3ccc(C)cc3)nc2N)cc1OC`, the % Hoechst-high responders was 34.9%, the % tubulin-high responders is 48.4% (active) and the toxicity is 31.5%.
As for `Cc1cc(-c2csc(N)n2)c(C)n1-c1ccccc1`, the % Hoechst-high responders is 2.12%, the % tubulin-high responders was 6.37% (inactive) and the toxicity amounted to 3.22%.
As to `CCOC(=O)c1[nH]c2c(c1C)C(=O)CC(c1ccc(N(C)C)cc1)C2` (stereo unspecified), the % Hoechst-high responders amounted to 1.67%, the % tubulin-high responders is 6.74% (inactive) and the toxicity turned out to be 9.96%.
In the same order, the values of `Cc1cc(C)c2c3c(sc2n1)C(c1ccccc1)C(C#N)=C(N)O3` (stereo unspecified) are 7.37%, 12.3% (inactive) and 9.16%.
